Source: the supplement of paper PMC7411054

Legend:
Assay in all cases: phenotypically active (imaging signature differs from DMSO and reproducible) at any of 0.3-9 uM (binary (1 = active, 0 = inactive)); higher = active
Details in all cases: treatment time: 24 h
[1] = system: A549-ACTB-RAB5A
Outline: (§1)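 Phenotypic activity depended on meeting both a deviation and a reproducibility criterion. The fifteen gene-edited A549, HepG2 and WPMY1 reporter lines were treated at 0.3, 1, 3 or 9 µM for 24 h, four wells each, then imaged live with features normalised to solvent control wells. Deviation required ≥3 of 4 wells past the 95th percentile of control Euclidean distances, and reproducibility a median replicate Pearson correlation above the 95th percentile of non-replicates.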

[2] = system: A549-CANX-COX4
Outline: as §1

[3] = system: A549-GM130-SQSTM1
Outline: as §1

[4] = system: A549-TP53BP1-CLTA
Outline: as §1

[5] = system: A549-TUBA1B-RELA
Outline: as §1

[6] = system: HepG2-ACTB-RAB5A
Outline: as §1

[7] = system: HepG2-CANX-COX4
Outline: as §1

[8] = system: HepG2-GM130-SQSTM1
Outline: as §1

[9] = system: HepG2-TP53BP1-CLTA
Outline: as §1

[10] = system: HepG2-TUBA1B-RELA
Outline: as §1

[11] = system: WPMY1-ACTB-RAB5A
Outline: as §1

[12] = system: WPMY1-CANX-COX4
Outline: as §1

[13] = system: WPMY1-GM130-SQSTM1
Outline: as §1

[14] = system: WPMY1-TP53BP1-CLTA
Outline: as §1

[15] = system: WPMY1-TUBA1B-RELA
Outline: as §1

Measured: phenotypically active

CCCCC(=O)O[C@H]1CC[C@H]2[C@@H]3CCc4cc(O)ccc4[C@H]3CC[C@]12C [estradiol valerate]
inactive: [1] 0 | [2] 0 | [3] 0 | [4] 0 | [5] 0 | [6] 0 | [7] 0 | [8] 0 | [9] 0 | [10] 0 | [11] 0 | [12] 0 | [13] 0 | [14] 0 | [15] 0

CC1(C)[C@@H](O)CC[C@]2(C)[C@H]3C(=O)C=C4[C@@H]5C[C@@](C)(C(=O)O)CC[C@]5(C)CC[C@@]4(C)[C@]3(C)CC[C@@H]12 [Glycyrrhetinic Acid]
inactive: [1] 0 | [2] 0 | [3] 0 | [4] 0 | [5] 0 | [6] 0 | [7] 0 | [8] 0 | [9] 0 | [10] 0 | [11] 0 | [12] 0 | [13] 0 | [14] 0 | [15] 0

COC(=O)C1CC23C=CCN4CCC5(c6ccccc6NC15[C@H]2C)C43 (stereo not given in full) [Vindolinine dichlorhydrate]
inactive: [1] 0 | [2] 0 | [3] 0 | [4] 0 | [5] 0 | [6] 0 | [7] 0 | [8] 0 | [9] 0 | [10] 0 | [11] 0 | [12] 0 | [13] 0 | [14] 0 | [15] 0

COc1c(OC2OC(CO)[C@@H](O)[C@H](O)[C@H]2O)cc2c(c1OC)-c1ccc(OC)c(=O)cc1[C@@H](NC(C)=O)CC2 (stereo not given in full) [Colchicoside]
inactive: [1] 0 | [2] 0 | [3] 0 | [4] 0 | [5] 0 | [6] 0 | [7] 0 | [8] 0 | [9] 0 | [10] 0 | [11] 0 | [12] 0 | [13] 0 | [14] 0 | [15] 0

CCC1(c2ccccc2)C(=O)NCNC1=O [primidone]
inactive: [1] 0 | [2] 0 | [3] 0 | [4] 0 | [5] 0 | [6] 0 | [7] 0 | [8] 0 | [9] 0 | [10] 0 | [11] 0 | [12] 0 | [13] 0 | [14] 0 | [15] 0

NS(=O)(=O)c1cc(C2(O)NC(=O)c3ccccc32)ccc1Cl (stereo not given) [chlorthalidone]
inactive: [1] 0 | [2] 0 | [3] 0 | [4] 0 | [5] 0 | [6] 0 | [7] 0 | [8] 0 | [9] 0 | [10] 0 | [11] 0 | [12] 0 | [13] 0 | [14] 0 | [15] 0

Nc1ncnc2c1ncn2[C@H]1O[C@@H](C(=O)N2CCN(CC(=O)Nc3cccc4c3CNC4=O)CC2)[C@H](O)[C@@H]1O
inactive: [1] 0 | [2] 0 | [3] 0 | [4] 0 | [5] 0 | [6] 0 | [7] 0 | [8] 0 | [9] 0 | [10] 0 | [11] 0 | [12] 0 | [13] 0 | [14] 0 | [15] 0

COc1ccc(C(C)=O)c(O)c1 [2'-Hydroxy-4'-Methoxyacetophenone]
inactive: [1] 0 | [2] 0 | [3] 0 | [4] 0 | [5] 0 | [6] 0 | [7] 0 | [8] 0 | [9] 0 | [10] 0 | [11] 0 | [12] 0 | [13] 0 | [14] 0 | [15] 0

COc1ccc(Cl)cc1C(=O)NCCc1ccc(S(=O)(=O)NC(=O)NC2CCCCC2)cc1 [glyburide]
inactive: [1] 0 | [2] 0 | [3] 0 | [4] 0 | [5] 0 | [6] 0 | [7] 0 | [8] 0 | [9] 0 | [10] 0 | [11] 0 | [12] 0 | [13] 0 | [14] 0 | [15] 0

CC(=O)N[C@@H](CC(=O)O)C(=O)N[C@@H](CCC(=O)O)C(=O)O [Spaglumic acid]
inactive: [1] 0 | [2] 0 | [3] 0 | [4] 0 | [5] 0 | [6] 0 | [7] 0 | [8] 0 | [9] 0 | [10] 0 | [11] 0 | [12] 0 | [13] 0 | [14] 0 | [15] 0

COC(=O)C1=CO[C@@H](O[C@@H]2O[C@H](CO)[C@@H](O)[C@H](O)[C@H]2O)[C@H]2[C@@H]1C(=O)C[C@@H]2C [Verbenaline]
inactive: [1] 0 | [2] 0 | [3] 0 | [4] 0 | [5] 0 | [6] 0 | [7] 0 | [8] 0 | [9] 0 | [10] 0 | [11] 0 | [12] 0 | [13] 0 | [14] 0 | [15] 0

COc1ccc2c(c1)c(CC(=O)O)c(C)n2C(=O)c1ccc(Cl)cc1 [indomethacin]
inactive: [1] 0 | [2] 0 | [3] 0 | [4] 0 | [5] 0 | [6] 0 | [7] 0 | [8] 0 | [9] 0 | [10] 0 | [11] 0 | [12] 0 | [13] 0 | [14] 0 | [15] 0
